For 18 molecules, Potency and activity change, negative = cytotoxic results are on record in PubChem BioAssay (NCATS).

“And” between values parts separate entries of the source, which are not always exact repeats. Equal values may be shown once. Inconclusive results are not listed. Some structures have more than one record in an assay (separate samples or runs), and their calls can disagree. A number with no mark means an inactive call. The source made the active and inactive calls. Calls come from the whole dose curve; as a rule, active = well fitted curve in the direction sought with a large enough effect; inconclusive = small, poorly fitted or top-dose-only effect, or another doubt; inactive = no such curve, though single readings can be large; an effect the other way counts as inactive or inconclusive.

The nature of experiment [1]: qHTS of pediatric cancer cell lines to identify multiple opportunities for drug repurposing: Primary screen for DAOY cells (AID 1347090).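 For activity change, negative = cytotoxic: series mostly up to about 46 µM; plate controls were DMSO for no effect and bortezomib for full effect.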 Note: nearly all actives have a fitted effect of over 55% in size. In outline: (§1)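 Cell viability, CellTiter-Glo luminescence; 500-1,000 cells/well, 8- or 11-point titration, 48 h compound exposure at 37 degrees C, 5% CO2. Controls: DMSO neutral, bortezomib 2.3 µM final as positive.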
Background: Quantitative high-throughput screening tests each substance at several concentrations.

A short description of experiment [2]: qHTS of pediatric cancer cell lines to identify multiple opportunities for drug repurposing: Primary screen for SJ-GBM2 cells (AID 1347091).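 For activity change, negative = cytotoxic: plate controls were DMSO neutral control for no effect and bortezomib for full effect.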 In a few lines:
as §1

A short description of experiment [3]: qHTS of pediatric cancer cell lines to identify multiple opportunities for drug repurposing: Primary screen for A673 cells (AID 1347092). For activity change, negative = cytotoxic: % is set by controls: 0 for no effect and ±100 for the full control effect. Note: nearly all actives have a fitted effect of over 45% in size. In a few lines: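 Titration-based qHTS on A673 cells: MIPE compounds spanned 11 points (0.78 nM to 46 µM final), NPC compounds 8 points (0.59 nM to 46 µM final). Viability after 48 h was measured by ATP luminescence.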
Experiment [4] in a line: qHTS of pediatric cancer cell lines to identify multiple opportunities for drug repurposing: Primary screen for SK-N-MC cells (AID 1347093).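 For activity change, negative = cytotoxic: series mostly up to about 46 µM; plate controls were DMSO neutral control for no effect and bortezomib for full effect.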 In a few lines:
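Metabolically active cells were quantified by ATP-dependent luminescence (CellTiter-Glo, 15 min at room temperature) following 48 h treatment. Cells had been plated at 500-1,000 per well and settled for 5 h beforehand.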

Experiment [5] is described as follows: qHTS of pediatric cancer cell lines to identify multiple opportunities for drug repurposing: Primary screen for BT-37 cells (AID 1347094).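 For activity change, negative = cytotoxic: series mostly up to about 57 µM; plate controls were DMSO for no effect and bortezomib for full effect.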 In outline: (§2)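 Cells plated at 500-1,000/well in growth medium, compounds added after 5 h. MIPE tested at 11 points (from 0.78 nM), NPC at 8 points (from 0.59 nM). CellTiter-Glo luminescence after 48 h; concentration-response curves from primary screen.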

Experiment [6] can be described thus: qHTS of pediatric cancer cell lines to identify multiple opportunities for drug repurposing: Primary screen for NB-EBc1 cells (AID 1347095).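 For activity change, negative = cytotoxic: plate controls were DMSO neutral control for no effect and bortezomib for full effect.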 In outline:
as §2

Experiment [7] in a line: qHTS of pediatric cancer cell lines to identify multiple opportunities for drug repurposing: Primary screen for U-2 OS cells (AID 1347096).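 For activity change, negative = cytotoxic: plate controls were DMSO wells for no effect and bortezomib positive control wells for full effect.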 Note: nearly all actives have a fitted effect of over 50% in size. In outline:
(§3)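 Cells (500-1,000/well) rested 5 h, then received compounds for 48 h; metabolically active cells were measured by CellTiter-Glo luminescence. Final concentrations spanned up to 46 µM (MIPE, 11-point) or 0.59 nM-46 µM (NPC, 8-point) in primary screens, 11-point in follow-ups.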

The nature of experiment [8]: qHTS of pediatric cancer cell lines to identify multiple opportunities for drug repurposing: Primary screen for Saos-2 cells (AID 1347097). For activity change, negative = cytotoxic: % is set by controls: 0 for no effect and ±100 for the full control effect. Note: nearly all actives have a fitted effect of over 40% in size. In outline:
as §2

The nature of experiment [9]: qHTS of pediatric cancer cell lines to identify multiple opportunities for drug repurposing: Primary screen for SK-N-SH cells (AID 1347098). For activity change, negative = cytotoxic: % is set by controls: 0 for no effect and ±100 for the full control effect. Note: nearly all actives have a fitted effect of over 65% in size. In a few lines:
as §3

Experiment [10] is described as follows: qHTS of pediatric cancer cell lines to identify multiple opportunities for drug repurposing: Primary screen for NB1643 cells (AID 1347099).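 For activity change, negative = cytotoxic: plate controls were DMSO neutral control for no effect and bortezomib positive control for full effect.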 Note: nearly all actives have a fitted effect of over 50% in size. In outline: as §2
Potency is the fitted concentration of half-maximal effect.

`CCN(CCO)CCCC(C)Nc1ccnc2cc(Cl)ccc12` (stereo unspecified): the Potency entry in experiment [1], in experiment [7] and in experiment [8] was “inactive” in each case. Also, the activity change, negative = cytotoxic in experiment [2] is 13.4% [at 4.84 µM]; in experiment [3], 4.16% [at 4.84 µM]; in [4], -1.47% [at 4.84 µM]; in experiment [5] it was 5.71% [at 6.03 µM]; in [6], 13.9% [at 4.84 µM]; in experiment [9] it was -2.15% [at 6 µM]. Also, in experiment [10], the activity change, negative = cytotoxic was 19.4% [at 4.84 µM]. Moreover, the Potency in experiment [3] was 2.35 µM (active); in experiment [4], 2.96 µM (active); in experiment [5], 3.85 µM (active); in experiment [6] it was 1.18 µM (active).

As for `Nc1ccc(S(N)(=O)=O)cc1`, the Potency result in experiment [1], in experiment [2], in [3], in experiment [4], in experiment [5] and in [6] was “inactive” in each case. The Potency result in [7], in [8], in experiment [9] and in [10] was “inactive” throughout.

Turning to `Cc1ncc([N+](=O)[O-])n1CC(C)O` (stereo unspecified), the Potency entry in experiment [1], in experiment [2], in [3], in [4], in [5] and in experiment [6] was “inactive” throughout. In addition, the Potency entry in experiment [7], in [8], in [9] and in [10] was “inactive” in each case.

Consider `CCOC(=O)c1c(C)n(C)c2ccc(O)cc12`, for which the Potency entry in experiment [1], in experiment [2], in experiment [3], in experiment [4], in experiment [5] and in experiment [6] was “inactive” in each case. In addition, the Potency result in experiment [7], in [8], in experiment [9] and in [10] was “inactive” each time.

Turning to `CCCCC(CC)COC(=O)C(C#N)=C(c1ccccc1)c1ccccc1` (stereo unspecified), the Potency result in experiment [1], in experiment [2], in [3], in experiment [5], in experiment [6] and in experiment [7] was “inactive” in each case. The Potency result in [8] is “inactive”. For the same molecule, the Potency in [4] was 16.8 µM (active) and 7.43 µM (active).

As for `Cc1cc(=O)oc2cc(O)ccc12`, the Potency result in [1], in experiment [2], in experiment [3], in [4], in experiment [5] and in experiment [6] was “inactive” each time. Moreover, the Potency result in [7], in [8], in experiment [9] and in experiment [10] was “inactive” throughout.

`NC(=O)Cc1cccc(C(=O)c2ccccc2)c1N`: the Potency result in experiment [1], in experiment [2], in experiment [3], in experiment [4], in experiment [5] and in [6] was “inactive” in each case. For the same molecule, the Potency result in [7], in [8], in experiment [9] and in experiment [10] was “inactive” throughout.

For `CCCCCCCCCCCCCCCCCCCCCCO`, the Potency result in experiment [1], in [2], in [3], in experiment [4], in experiment [5] and in experiment [6] was “inactive” throughout. Further, the Potency result in [7], in experiment [8] and in [10] was “inactive” in each case.

On to `N=C(N)c1ccc2cc(OC(=O)c3ccc(N=C(N)N)cc3)ccc2c1`, for which the Potency entry in experiment [1], in [2], in [3], in experiment [4], in experiment [5] and in experiment [6] was “inactive” each time. In addition, the Potency entry in experiment [7], in [8], in experiment [9] and in [10] was “inactive” in each case.

On to `CN(c1nccc(=O)[nH]1)C1CCN(c2nc3ccccc3n2Cc2ccc(F)cc2)CC1`, for which the Potency entry in [1], in [2], in [3], in experiment [5], in experiment [6] and in experiment [7] was “inactive” in each case. For the same molecule, the Potency result in [8] and in experiment [9] was “inactive” each time. In addition, the Potency in [4] was 2.64 µM (active).

Consider `CC1=C(C(=O)O)N2C(=O)[C@@H](NC(=O)[C@H](N)C3=CCC=CC3)[C@H]2SC1`, for which the Potency result in experiment [1], in experiment [2], in [3], in experiment [4], in experiment [5] and in [6] was “inactive” each time. Also, the Potency entry in experiment [7], in experiment [8], in experiment [9] and in [10] was “inactive” throughout.

As for `CC(C)C[C@H](NC(=O)[C@H](Cc1ccccc1)NC(=O)c1cnccn1)B(O)O`, the Potency was 29.6 nM (active) in experiment [1]; 26.6 nM (active) in experiment [2]; 0.0531 µM (active) in [3]; 0.006 µM (active) in [4]; 0.0347 µM (active) in experiment [5]; 0.0376 µM (active) in experiment [6]. Besides, the Potency was 42.2 nM (active) in [7], 469 nM (active) in experiment [8], 42.9 nM (active) in [9] and 29.9 nM (active) in experiment [10].

Consider `O=C(O)c1cccnc1Nc1cccc(C(F)(F)F)c1`, for which the Potency entry in experiment [1], in experiment [2], in experiment [3], in [5], in [6] and in experiment [7] was “inactive” each time. The Potency result in [8], in experiment [9] and in experiment [10] was “inactive” in each case. Further, in experiment [4], the Potency is 26.6 µM (active).

In the case of `CCN(CC)C(=S)SSC(=S)N(CC)CC`, the Potency in experiment [1] is 11.8 nM (active) and 49.5 nM (active) and 133 nM (active); in experiment [2], 4690 nM (active); in [3], 11.8 nM (active) and 19.7 nM (active); in [4], 18.7 nM (active) and 49.5 nM (active) and 119 nM (active); in experiment [5], 24.3 nM (active) and 815 nM (active); in experiment [6] it was 11.8 nM (active) and 31.3 µM (active). Also, the Potency in experiment [7] was 74.3 nM (active); in experiment [8], 13.2 nM (active) and 62.4 nM (active) and 211 nM (active); in experiment [9] it was 114 nM (active); in experiment [10], 83.3 nM (active) and 124 nM (active) and 668 nM (active).

For `COc1cc2c(cc1OC)C1CC(=O)C(CC(C)C)CN1CC2` (stereo unspecified), the Potency result in [1], in experiment [2], in experiment [3], in experiment [4], in experiment [5] and in [6] was “inactive” each time. The Potency result in experiment [7], in experiment [8], in experiment [9] and in [10] was “inactive” in each case.

On to `O=C(OC1C[C@H]2CC[C@@H](C1)[N+]21CCCC1)C(O)(c1ccccc1)c1ccccc1` (stereo partly specified), for which the Potency result in experiment [1], in [2], in experiment [3], in [5], in experiment [6] and in experiment [7] was “inactive” in each case. The Potency entry in [8] is “inactive”. The Potency in experiment [4] is 14.8 µM (active); in [10], 10500 nM (active).

As for `CN(C)C(=O)[C@H](O)[C@H](Cc1ccccc1)NC(=O)c1cc2cc(Cl)ccc2[nH]1`, the Potency in experiment [1] is 7430 nM (active); in experiment [2], 4690 nM (active); in experiment [3], 5.9 µM (active); in experiment [4], 1.18 µM (active); in experiment [6] it was 3.32 µM (active). Further, the Potency result in experiment [5] and in experiment [7] was “inactive” throughout.

As for `Nc1cc(C(Cl)=C(Cl)Cl)c(S(N)(=O)=O)cc1S(N)(=O)=O`, the Potency entry in [1], in [2], in [3], in experiment [4], in experiment [5] and in [6] was “inactive” throughout. In addition, the Potency entry in [7], in [8], in experiment [9] and in experiment [10] was “inactive” in each case.
